Screens from PubChem BioAssay.
In the library only some 12% were active in any assay of this set; here they are far more common.
BAZ2B block: blocks human BAZ2B; Q9UIF8; AlphaScreen BAZ2B-H3K14Ac peptide displacement; Potency, µM (series often up to 114 µM), without a hit: top-dose activity change, negative = inhibition, hits mostly inhibitors; 360,000 tested, 4.4% active; AID 504333; further: on the % scale 0 is the no-effect control and ±100 the full control effect; nearly all actives have a fitted effect of over 60% in size
Target sequence (Q9UIF8 whole entry, looked up): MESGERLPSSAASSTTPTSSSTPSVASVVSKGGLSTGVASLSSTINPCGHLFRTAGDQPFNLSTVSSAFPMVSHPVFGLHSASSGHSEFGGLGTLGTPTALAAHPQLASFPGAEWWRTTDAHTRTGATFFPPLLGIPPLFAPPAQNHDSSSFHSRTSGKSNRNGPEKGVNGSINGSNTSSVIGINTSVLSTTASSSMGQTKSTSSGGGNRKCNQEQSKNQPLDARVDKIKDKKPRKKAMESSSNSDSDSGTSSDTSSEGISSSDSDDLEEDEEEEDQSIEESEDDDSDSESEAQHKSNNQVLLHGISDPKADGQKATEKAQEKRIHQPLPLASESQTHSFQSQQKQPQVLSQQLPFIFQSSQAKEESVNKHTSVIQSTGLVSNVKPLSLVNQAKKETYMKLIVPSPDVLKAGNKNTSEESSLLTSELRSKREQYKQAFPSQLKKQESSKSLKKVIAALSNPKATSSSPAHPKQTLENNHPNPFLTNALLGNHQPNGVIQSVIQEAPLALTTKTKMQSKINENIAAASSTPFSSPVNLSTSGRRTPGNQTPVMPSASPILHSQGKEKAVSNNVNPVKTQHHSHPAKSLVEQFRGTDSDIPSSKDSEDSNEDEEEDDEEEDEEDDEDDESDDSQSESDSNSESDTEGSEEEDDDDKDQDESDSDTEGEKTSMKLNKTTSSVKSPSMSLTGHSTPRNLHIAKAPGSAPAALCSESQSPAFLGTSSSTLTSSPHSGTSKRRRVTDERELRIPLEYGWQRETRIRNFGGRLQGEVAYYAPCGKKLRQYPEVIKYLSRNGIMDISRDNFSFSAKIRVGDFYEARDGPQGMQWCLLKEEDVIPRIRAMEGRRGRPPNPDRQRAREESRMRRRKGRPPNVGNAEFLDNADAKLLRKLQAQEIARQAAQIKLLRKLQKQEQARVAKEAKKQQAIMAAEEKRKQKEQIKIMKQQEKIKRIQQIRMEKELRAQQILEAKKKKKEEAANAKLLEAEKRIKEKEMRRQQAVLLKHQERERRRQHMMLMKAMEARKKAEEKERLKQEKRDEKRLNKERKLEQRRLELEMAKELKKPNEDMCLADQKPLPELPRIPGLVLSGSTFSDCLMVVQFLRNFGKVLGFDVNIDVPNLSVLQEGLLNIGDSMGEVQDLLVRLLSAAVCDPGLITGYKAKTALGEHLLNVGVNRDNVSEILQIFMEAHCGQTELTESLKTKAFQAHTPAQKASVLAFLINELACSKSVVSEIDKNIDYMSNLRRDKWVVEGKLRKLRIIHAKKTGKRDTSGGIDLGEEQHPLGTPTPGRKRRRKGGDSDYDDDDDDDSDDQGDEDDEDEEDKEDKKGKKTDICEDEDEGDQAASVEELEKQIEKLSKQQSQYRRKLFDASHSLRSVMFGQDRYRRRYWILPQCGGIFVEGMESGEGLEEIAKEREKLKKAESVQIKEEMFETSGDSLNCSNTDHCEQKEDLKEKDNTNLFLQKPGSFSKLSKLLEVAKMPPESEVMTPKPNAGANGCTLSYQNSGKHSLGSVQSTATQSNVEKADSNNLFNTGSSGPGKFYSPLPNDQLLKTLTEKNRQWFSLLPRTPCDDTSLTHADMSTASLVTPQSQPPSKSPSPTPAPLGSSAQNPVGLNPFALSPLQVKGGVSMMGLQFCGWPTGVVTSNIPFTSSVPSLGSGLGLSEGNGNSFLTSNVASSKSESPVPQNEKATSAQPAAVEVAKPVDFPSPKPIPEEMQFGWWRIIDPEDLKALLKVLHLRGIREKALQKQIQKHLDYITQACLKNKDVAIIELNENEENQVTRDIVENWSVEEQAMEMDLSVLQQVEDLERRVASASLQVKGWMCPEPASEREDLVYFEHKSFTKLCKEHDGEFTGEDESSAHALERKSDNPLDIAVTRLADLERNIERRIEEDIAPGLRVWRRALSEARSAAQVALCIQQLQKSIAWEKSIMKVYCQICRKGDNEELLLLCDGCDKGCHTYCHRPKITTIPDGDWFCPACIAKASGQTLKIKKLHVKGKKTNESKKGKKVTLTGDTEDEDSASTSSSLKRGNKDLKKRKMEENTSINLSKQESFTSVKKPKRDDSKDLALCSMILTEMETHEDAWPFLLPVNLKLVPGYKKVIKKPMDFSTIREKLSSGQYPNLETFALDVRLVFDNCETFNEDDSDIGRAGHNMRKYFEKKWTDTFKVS
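Compounds, titrated to a top concentration of 110 uM, were incubated 30 min at room temperature with preformed BAZ2B/acetyl-K14 H3 peptide complex (50 nM each). Proximity signal was measured by AlphaScreen after 20 min with beads.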
JMJD2A Tudor inh: JMJD2A Tudor domain (human) inhibition; AlphaScreen JMJD2A-Tudor / H3K4me3 peptide binding; Potency, µM (titrated, usually from 114 µM), inactives show at the top dose activity change, negative = inhibition, most hits filed as inhibitors; 390,000 tested, 4.4% active; further: on the % scale 0 is the no-effect control and ±100 the full control effect; nearly all actives have a fitted effect of over 50% in size
L3MBTL1 inh: inhibitors of human L3MBTL1 | Q9Y468 | AlphaScreen L3MBTL1–H3K9me1 peptide binding | Potency, µM (highest dose often 57.1 µM), for inactives: at the top dose activity, negative = inhibition, most hits filed as inhibitors | 230,000 tested, 0.66% active | AID 485360; further: on the % scale 0 is the no-effect control and ±100 the full control effect; nearly all actives have a fitted effect of over 60% in size
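AlphaScreen proximity signal between nickel-chelate acceptor and streptavidin donor beads (final 10 ug/mL) reports binding of 50 nM L3MBTL1 to 75 nM biotin-H3 K9me1 peptide; complex incubated with compounds 30 min at room temperature; cefsulodin titration as control.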
Sfp inh: inhibitors of Bacillus subtilis Sfp phosphopantetheinyl transferase; Q9F4F7; Biochemical Sfp PPTase activity, qHTS; Potency, µM, for the others: largest response in the series, negative = inhibition, hits mostly inhibitors; 310,000 tested, 3.5% active;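 further: the enzyme is Sfp with the accession as filed and its product quenches rhodamine fluorescence; 0% = enzyme reaction without inhibitor and -100% = no enzyme wells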
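Fluorescence-quenching assay: 15 nM Sfp-PPTase preincubated 15 min at room temperature with compound, then 5 uM rhodamine-CoA and 12.5 uM BHQ-2-labelled YbbR peptide added. Fluorescence (ex 525/em 598 nm) read at start and after 30 min; difference gives rate.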
HP1b binding inh: HP1-beta chromodomain-methylated histone interaction inhibition. Potency, µM (highest dose often 114 µM), without a hit: at the highest dose activity change, negative = inhibition, actives largely listed as inhibitors. AID 540317. AlphaScreen HP1-beta / biotin-H3K9me3 peptide binding. 390,000 tested, 0.56% active; further: nearly all actives have a fitted effect of over 70% in size
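AlphaScreen: HP1-beta (50 nM) preformed 30 min with biotin-H3(1-18)K9me3 peptide (50 nM) in PBS pH 7.4, 0.01% Tween-20. Compound added for 30 min at RT, then streptavidin donor/nickel chelate acceptor beads (10 ug/mL) for 30 min.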
G9a inh: inhibitors of human histone lysine methyltransferase G9a; Q96KQ7; G9a H3K9 monomethylation, AlphaScreen, 2 h; Potency, µM (titrated, usually from 102 µM), inactives show top-dose activity, negative = inhibition, hits mostly inhibitors; 350,000 tested, 8.8% active; further: on the % scale 0 is the no-effect control and ±100 the full control effect; nearly all actives have a fitted effect of over 75% in size
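AlphaScreen detection with an anti-monomethyl H3K9 antibody quantified product after a 2 h room-temperature reaction containing 500 nM biotinylated H3K9 peptide, 20 µM SAM and 20 nM enzyme, which had been preincubated 15 min with compound.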
Active calls of the source: *; ? = inconclusive; / = not tested or not shown; ! = not confirmed by another sample; [ ] = remark or other dose. The call rests on the fitted dose curve; in most records, active means well fitted curve in the direction sought with a large enough effect; inconclusive means small, poorly fitted or top-dose-only effect, or another doubt; inactive means no such curve, though single readings can be large; an effect the other way counts as inactive or inconclusive. Potency means the concentration at half of the fitted maximal effect.

SMILES	BAZ2B block	JMJD2A Tudor inh	L3MBTL1 inh	Sfp inh	HP1b binding inh	G9a inh
COc1ccccc1CNc1ccc(CNc2ncn[nH]2)cc1	?	?	-16%	24%	20%	-45%
CC1=C(C(=O)Nc2ccccc2)C(c2ccc(Br)cc2)n2nc(CCCO)nc2N1 (stereo not drawn)	4%	9%	/	/	31%	-8%[59 µM]
O=C(C[C@H]1C[C@H](C(=O)N2CCOCC2)[C@@]2(CCC3CCCC3)c3[nH]c4cc(-c5ccco5)ccc4c3CCN2C1=O)NCCN1CCOCC1	/	-26%	-11%	/	?	/
COc1cc(/C=C2/C(=O)NN(c3ccccc3)C2=O)cc(Br)c1O	?	?	/	-11%	-24%	40µM*
CCOC(=O)c1cnc2c(C(=O)OCC)cnn2c1N	0%	-6%	-1%	-4%	-7%	/
CCN(C(=O)COC(=O)Cc1coc2cc(C)ccc12)c1c(N)n(Cc2ccccc2)c(=O)[nH]c1=O	-4%	-8%	-3%	/	28%	-17%[59 µM]
COc1ccc(C(=S)N2CCCC2)cc1	-35%	10%[57.1 µM]	?	7%	41%	?
CCCOc1ccc(CCc2n[nH]c(=S)n2Cc2ccccc2)cc1	1%	-34%[57.1 µM]	-4%	-8%	29%	?
Cc1ccc(S(=O)(=O)N2CCN(CCOc3c(Cl)cccc3Cl)CC2)cc1C	-3%	-5%	3%	/	46%	13%[12.7 µM]
Cc1coc2c1c(C)cc1oc(=O)cc(C)c12	0%	-9%	/	/	23%	-5%[59 µM]
Cc1cccc(C)c1-n1c(C)cc(/C=C2\NC(=O)NC2=O)c1C	40µM*	50µM*	-13%	13%	-21%	?
Cc1cc(-c2csc(N)n2)c(C)n1C	50µM*	?	/	20µM*	-22%	10µM*
CCOC(=O)C1CCCN(C(=O)c2ccc3[nH]c4c(c3c2)CC(C)CC4)C1 (stereo not drawn)	50µM*	?	-13%	/	?	?
CCCCC(CC)CNC(=O)c1ccc(Cn2c(=O)[nH]c3cc(OC)c(OC)cc3c2=O)cc1 (stereo not drawn)	-1%	-10%	/	/	31%	13%[59 µM]
COc1ccc(Nc2nc(N)nc(CN3CCC(C)CC3)n2)cc1	-33%	-23%	/	4%	7%	20µM*
CC(=O)Nc1ccc(S(=O)(=O)NCCSCc2ccco2)cc1	-15%	-27%	-9%	32µM*	6%	?
CCN(CCCNC(=O)CCn1c(=O)[nH]c2ccccc2c1=O)c1ccccc1	-1%	-27%	/	12%	13%	50µM*
CC(=O)NC(=S)Nc1ccc(NC(=S)NC(=O)/C=C/c2ccco2)cc1	?	?	/	-23%	11%	40µM*
COc1ccc(NS(=O)(=O)c2cc(-c3onc(C)c3C)ccc2C)c(OC)c1	-6%	-21%	/	/	18%	0%[59 µM]
NC(=O)c1ccc(NC(=S)NCc2ccco2)cc1	1%	-18%	/	-3%	14%	50µM*
Cc1cc(OCC(=O)N(Cc2ccc(N(C)C)cc2)Cc2ccco2)cc(C)c1Cl	10µM*	14µM*	/	/	-17%	11µM*
CCOC(=O)Cc1cc(C(=O)Nc2ccc(Br)cc2)sc1-c1ccc(C)cc1	1%	6%	/	/	62%	27%[59 µM]
COC(=O)C1=C(c2ccccc2)c2ccccc2S(=O)(=O)N1CC(=O)Nc1ccc(OC)cc1OC	-20%	-22%	/	/	27%	-38%[59 µM]
Cc1ccc(/C=N/NC(=O)Cn2nccc2C)o1	-5%	-26%	3%	-5%	14%	18%[2.33 µM]
O=S(=O)(Nc1cc(F)ccc1F)c1ccc2[nH]c3c(c2c1)CCCCC3	40µM*	?	/	/	-26%	?
SMILES	BAZ2B block	JMJD2A Tudor inh	L3MBTL1 inh	Sfp inh	HP1b binding inh	G9a inh
NCC(=O)N[C@@H](CCCN=C(N)N)C(=O)NCC(=O)N[C@@H](CCC(=O)O)C(=O)N[C@@H](CO)C(=O)O	/	/	/	20%	/	/
CC(=O)NC(Nc1nc2c(s1)CCCC2)(C(F)(F)F)C(F)(F)F	-3%	-2%	4%	-6%	?	50µM*
CCOC(=O)C1C(c2cc(OC)c(OC)c(OC)c2)NC(=S)NC1(O)C(F)(F)F (stereo not drawn)	-7%	0%	-1%	79µM*	-16%	?
O=C(NC1CCCCCC1)c1cc2c(Cl)nc3ccccc3c2s1	-2%	-13%	/	/	34%	-29%[59 µM]
COC(=O)[C@H]1C[C@@H]1[C@H](NS(=O)(=O)c1ccccc1)c1ccccc1	3%	2%	2%	71µM*!	50%	?
Cc1ccc(S(=O)(=O)N(Cc2n[nH]c(=S)n2-c2ccccc2)c2ccccc2)cc1	?	-28%	/	-1%	24%	/
CC(C)C[C@@H](CC(=O)N[C@H](CC(=O)N[C@@H]1CCNC[C@H]1C(=O)N[C@H](CC(=O)N[C@@H](CCC(=O)O)CC(=O)O)Cc1c[nH]c2ccccc12)C(C)C)NC(=O)[C@@H]1CCCC[C@H]1N	/	/	/	-1%	/	/
Oc1ccc2c(c1)C1CCCC1(N1CCOCC1)O2 (stereo not drawn)	?	-20%	32µM*	50µM*	?	8.9µM*
N#Cc1ccc(-n2nccc2-c2cnc3n(c2=O)CCS3)cc1	8%	50µM*	/	22%	-11%	-7%[12.7 µM]
COc1ccc(-n2c(=S)[nH]c3cc(C(=O)NCCCN4CCCC4=O)ccc3c2=O)c(OC)c1	-4%	14µM*	/	-9%	50%	32µM*
O=S(=O)(c1ccc2[nH]c3c(c2c1)CCCC3)N1CCN(c2cccc(C(F)(F)F)c2)CC1	-28%	?	/	/	5%	-33%[59 µM]
Cc1cccc(C(C)(C)C)c1OCCOCCN1CCCC1	-28%	2.2µM*	-2%	1%	-49%	?
O=C(NCCN1CCCCC1)c1ccc(Cn2c(SCc3ccccc3)nc3cccnc32)cc1	17%	-16%	/	/	67%	9%[59 µM]
O=C(c1csc(Nc2ccccc2Cl)n1)N1CCCC1	3%	-14%	?	79µM*	21%	?
Cc1ccc(-c2onc(C)c2C)cc1S(=O)(=O)Nc1ccc(Cl)cn1	1%	-1%	/	/	47%	5%[59 µM]
CCC(C)[C@H](NC(=O)N1CCN(C)CC1)C(=O)OC (stereo partly drawn)	3%	-11%	11%	8%	41%	21%
CCC1Oc2ccc(C)cc2N(CC(=O)N2CCN(c3ccc(F)cc3)CC2)C1=O (stereo not drawn)	-23%	?	4%	-6%	13%	45µM*
CCN(CC)CCn1c(=S)[nH]c2ccc(Cl)cc2c1=O	-28%	-27%	-22%	-8%	19%	32µM*
